How the values were obtained:
Assay in all cases: DAPPL (digital affinity profiling via proximity ligation, sequencing); 10 mM Tris-HCl pH 7.5, 50 mM NaCl, 1 mM DTT, 4% glycerol, room temperature, 30 min; GST-TFs on glutathione beads, 16-mer random dsDNA library, 0.1% formaldehyde crosslink after washing; high values mean tight binding
[1] = molecular target: T1, FEV (Homo sapiens, UniProt Q99581 1-238); settings: protein: recombinant; tags: N-terminal GST; dsDNA, one strand shown
T1 sequence: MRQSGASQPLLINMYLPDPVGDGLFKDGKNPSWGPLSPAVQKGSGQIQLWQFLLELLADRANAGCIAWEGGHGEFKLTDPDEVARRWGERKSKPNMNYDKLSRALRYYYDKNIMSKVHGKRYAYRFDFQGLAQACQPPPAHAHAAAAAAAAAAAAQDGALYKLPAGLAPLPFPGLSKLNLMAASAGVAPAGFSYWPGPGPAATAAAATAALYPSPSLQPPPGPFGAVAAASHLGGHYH
In short: (§1)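 Yeast served to express human transcription factors as GST fusions, which were then captured on glutathione beads and labelled with DNA barcodes. Pooled with a tag-only sample, they were incubated with 200 nmole of a 16-mer random double-stranded DNA library for 30 min at room temperature in Tris/NaCl/DTT/glycerol buffer, washed, crosslinked with 0.1% formaldehyde, ligated by proximity, amplified by PCR and sequenced. Dividing each hexamer's read frequency for a factor by its frequency for the tag-only sample gives the binding signal.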

[2] = molecular target: ETV5 (Homo sapiens, UniProt P41161 1-510); settings: protein: recombinant; tags: N-terminal GST; dsDNA, one strand shown
In short: as §1

[3] = molecular target: HSF1 (Homo sapiens, UniProt Q00613 1-529); settings: protein: recombinant; tags: N-terminal GST; chain copies: 3; dsDNA, one strand shown
In short: as §1

[4] = molecular target: T2, SPIC (Homo sapiens, UniProt Q8N5J4 1-248); settings: protein: recombinant; tags: N-terminal GST; dsDNA, one strand shown
T2 sequence: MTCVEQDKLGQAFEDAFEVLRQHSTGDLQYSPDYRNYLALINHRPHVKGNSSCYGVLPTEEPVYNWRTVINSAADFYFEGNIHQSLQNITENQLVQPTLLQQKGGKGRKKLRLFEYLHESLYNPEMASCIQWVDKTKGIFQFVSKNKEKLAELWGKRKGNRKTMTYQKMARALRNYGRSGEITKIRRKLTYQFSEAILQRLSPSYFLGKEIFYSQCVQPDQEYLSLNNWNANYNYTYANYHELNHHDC
In short: as §1

[5] = molecular target: ELF4 (Homo sapiens, UniProt Q99607 1-663); settings: protein: recombinant; tags: N-terminal GST; dsDNA, one strand shown
In short: as §1

[6] = molecular target: T3, ELK4 (Homo sapiens, UniProt P28324-2 1-405); settings: protein: recombinant; tags: N-terminal GST; dsDNA, one strand shown
T3 sequence: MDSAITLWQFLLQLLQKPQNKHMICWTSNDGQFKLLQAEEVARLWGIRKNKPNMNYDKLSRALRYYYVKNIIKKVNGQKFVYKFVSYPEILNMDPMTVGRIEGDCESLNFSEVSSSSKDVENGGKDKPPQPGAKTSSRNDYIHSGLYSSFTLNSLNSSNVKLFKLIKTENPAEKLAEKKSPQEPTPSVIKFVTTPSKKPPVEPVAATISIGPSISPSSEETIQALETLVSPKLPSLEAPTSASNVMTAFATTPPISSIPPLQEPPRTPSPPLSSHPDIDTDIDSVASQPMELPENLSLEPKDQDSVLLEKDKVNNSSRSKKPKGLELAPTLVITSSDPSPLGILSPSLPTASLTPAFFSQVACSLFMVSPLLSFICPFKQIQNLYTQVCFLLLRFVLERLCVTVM
In short: as §1

[7] = molecular target: T4, ETV2 (Homo sapiens, UniProt O00321 1-342); settings: protein: recombinant; tags: N-terminal GST; dsDNA, one strand shown
T4 sequence: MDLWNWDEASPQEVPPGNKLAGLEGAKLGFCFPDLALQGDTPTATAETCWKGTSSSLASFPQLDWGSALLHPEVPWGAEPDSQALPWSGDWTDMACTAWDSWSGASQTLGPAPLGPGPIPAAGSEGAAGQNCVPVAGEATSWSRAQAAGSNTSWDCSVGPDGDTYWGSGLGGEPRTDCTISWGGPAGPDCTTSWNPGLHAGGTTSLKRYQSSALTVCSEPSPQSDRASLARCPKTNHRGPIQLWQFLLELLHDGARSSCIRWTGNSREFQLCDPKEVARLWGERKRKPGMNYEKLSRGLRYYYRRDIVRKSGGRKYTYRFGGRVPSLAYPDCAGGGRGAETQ
In short: as §1

[8] = molecular target: T5, ELF3 (Homo sapiens, UniProt P78545 1-371); settings: protein: recombinant; tags: N-terminal GST; dsDNA, one strand shown
T5 sequence: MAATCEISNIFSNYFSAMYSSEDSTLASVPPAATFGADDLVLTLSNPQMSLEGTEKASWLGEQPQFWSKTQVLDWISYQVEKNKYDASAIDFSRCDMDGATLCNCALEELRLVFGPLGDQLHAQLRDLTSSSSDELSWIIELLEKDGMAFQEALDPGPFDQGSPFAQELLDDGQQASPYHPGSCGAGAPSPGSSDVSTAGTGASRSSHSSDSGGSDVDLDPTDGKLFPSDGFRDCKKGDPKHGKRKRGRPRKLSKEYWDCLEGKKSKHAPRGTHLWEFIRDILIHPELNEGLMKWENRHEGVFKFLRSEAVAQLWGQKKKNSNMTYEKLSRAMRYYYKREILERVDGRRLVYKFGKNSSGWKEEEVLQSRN
In short: as §1

[9] = molecular target: CRX (Homo sapiens, UniProt O43186 1-299); settings: protein: recombinant; tags: N-terminal GST; dsDNA, one strand shown
In short: as §1

[10] = molecular target: ETV1 (Homo sapiens, UniProt P50549 1-477); settings: protein: recombinant; tags: N-terminal GST; dsDNA, one strand shown
In short: as §1

[11] = molecular target: T6, ERF (Homo sapiens, UniProt P50548 1-548); settings: protein: recombinant; tags: N-terminal GST; dsDNA, one strand shown
T6 sequence: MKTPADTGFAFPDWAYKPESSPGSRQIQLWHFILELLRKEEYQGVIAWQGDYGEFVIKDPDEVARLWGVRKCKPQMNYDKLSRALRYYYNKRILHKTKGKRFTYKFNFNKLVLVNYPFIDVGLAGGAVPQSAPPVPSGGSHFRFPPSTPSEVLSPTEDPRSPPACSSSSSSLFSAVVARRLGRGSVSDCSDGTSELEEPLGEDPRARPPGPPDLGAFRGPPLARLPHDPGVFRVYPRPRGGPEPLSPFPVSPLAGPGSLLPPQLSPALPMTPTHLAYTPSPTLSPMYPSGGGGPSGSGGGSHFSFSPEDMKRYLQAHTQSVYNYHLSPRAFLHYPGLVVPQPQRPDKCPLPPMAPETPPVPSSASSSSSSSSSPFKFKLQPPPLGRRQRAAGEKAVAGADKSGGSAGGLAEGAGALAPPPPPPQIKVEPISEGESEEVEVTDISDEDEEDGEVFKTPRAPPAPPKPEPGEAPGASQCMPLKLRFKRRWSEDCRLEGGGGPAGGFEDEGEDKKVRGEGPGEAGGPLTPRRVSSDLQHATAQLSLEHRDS
In short: as §1

[12] = molecular target: T7, ETV3L (Homo sapiens, UniProt Q6ZN32 1-361); settings: protein: recombinant; tags: N-terminal GST; dsDNA, one strand shown
T7 sequence: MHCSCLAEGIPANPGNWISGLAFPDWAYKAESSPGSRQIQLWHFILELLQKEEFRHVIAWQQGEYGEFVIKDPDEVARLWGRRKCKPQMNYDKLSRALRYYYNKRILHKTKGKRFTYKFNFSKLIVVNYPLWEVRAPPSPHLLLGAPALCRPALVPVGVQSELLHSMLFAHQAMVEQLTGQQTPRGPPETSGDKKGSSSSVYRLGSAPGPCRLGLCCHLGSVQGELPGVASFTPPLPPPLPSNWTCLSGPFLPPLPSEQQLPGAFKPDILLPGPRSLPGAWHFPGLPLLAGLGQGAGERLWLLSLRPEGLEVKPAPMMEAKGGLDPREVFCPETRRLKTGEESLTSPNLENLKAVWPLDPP
In short: as §1

[13] = molecular target: T8, ETS2 (Homo sapiens, UniProt P15036 1-469); settings: protein: recombinant; tags: N-terminal GST; dsDNA, one strand shown
T8 sequence: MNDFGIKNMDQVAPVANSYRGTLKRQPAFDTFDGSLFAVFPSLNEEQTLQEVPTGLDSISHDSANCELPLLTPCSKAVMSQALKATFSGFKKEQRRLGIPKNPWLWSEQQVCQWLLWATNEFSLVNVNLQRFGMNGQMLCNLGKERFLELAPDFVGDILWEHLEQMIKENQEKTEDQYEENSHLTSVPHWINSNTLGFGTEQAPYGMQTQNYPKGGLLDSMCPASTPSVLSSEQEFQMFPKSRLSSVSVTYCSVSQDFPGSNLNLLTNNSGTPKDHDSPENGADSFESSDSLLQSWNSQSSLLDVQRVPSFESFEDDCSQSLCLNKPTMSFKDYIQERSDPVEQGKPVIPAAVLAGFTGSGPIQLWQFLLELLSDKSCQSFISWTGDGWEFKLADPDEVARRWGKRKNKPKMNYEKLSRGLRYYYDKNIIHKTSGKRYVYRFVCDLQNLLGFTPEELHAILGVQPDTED
In short: as §1

[14] = molecular target: T9, SPDEF (Homo sapiens, UniProt O95238 1-335); settings: protein: recombinant; tags: N-terminal GST; dsDNA, one strand shown
T9 sequence: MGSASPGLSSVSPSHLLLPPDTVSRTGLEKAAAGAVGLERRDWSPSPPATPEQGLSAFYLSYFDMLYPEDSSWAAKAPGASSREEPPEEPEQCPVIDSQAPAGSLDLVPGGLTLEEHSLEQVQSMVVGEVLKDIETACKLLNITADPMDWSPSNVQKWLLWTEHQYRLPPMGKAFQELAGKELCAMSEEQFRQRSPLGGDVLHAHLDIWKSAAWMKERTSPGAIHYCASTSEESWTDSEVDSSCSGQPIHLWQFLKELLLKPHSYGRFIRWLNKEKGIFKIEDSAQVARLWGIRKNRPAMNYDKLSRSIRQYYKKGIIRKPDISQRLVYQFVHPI
In short: as §1

[15] = molecular target: T10, ETV7 (Homo sapiens, UniProt Q9Y603 1-341); settings: protein: recombinant; tags: N-terminal GST; dsDNA, one strand shown
T10 sequence: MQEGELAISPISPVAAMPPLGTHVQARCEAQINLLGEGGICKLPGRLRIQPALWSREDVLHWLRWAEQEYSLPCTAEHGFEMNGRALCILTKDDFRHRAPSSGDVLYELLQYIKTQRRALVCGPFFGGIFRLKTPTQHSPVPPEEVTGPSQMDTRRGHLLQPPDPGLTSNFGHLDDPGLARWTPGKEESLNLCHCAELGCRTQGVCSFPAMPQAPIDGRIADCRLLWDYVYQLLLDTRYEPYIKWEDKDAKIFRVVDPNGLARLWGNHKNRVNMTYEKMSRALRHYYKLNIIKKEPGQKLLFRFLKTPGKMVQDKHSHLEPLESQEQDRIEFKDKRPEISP
In short: as §1

[16] = molecular target: T11, ELF5 (Homo sapiens, UniProt Q9UKW6-2 1-255); settings: protein: recombinant; tags: N-terminal GST; dsDNA, one strand shown
T11 sequence: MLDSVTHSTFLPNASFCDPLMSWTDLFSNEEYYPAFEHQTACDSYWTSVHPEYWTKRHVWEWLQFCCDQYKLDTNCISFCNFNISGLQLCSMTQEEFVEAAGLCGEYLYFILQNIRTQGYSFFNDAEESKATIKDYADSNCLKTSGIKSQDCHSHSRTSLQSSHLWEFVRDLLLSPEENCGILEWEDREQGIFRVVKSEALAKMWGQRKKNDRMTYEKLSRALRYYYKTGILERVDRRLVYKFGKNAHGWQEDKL
In short: as §1

[17] = molecular target: T12, ETV3 (Homo sapiens, UniProt P41162-2 1-143); settings: protein: recombinant; tags: N-terminal GST; dsDNA, one strand shown
T12 sequence: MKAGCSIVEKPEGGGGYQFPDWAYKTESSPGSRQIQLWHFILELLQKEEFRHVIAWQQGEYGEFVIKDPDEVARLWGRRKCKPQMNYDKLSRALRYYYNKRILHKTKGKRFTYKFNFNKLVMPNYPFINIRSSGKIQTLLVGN
In short: as §1

[18] = molecular target: ETV6 (Homo sapiens, UniProt P41212 1-452); settings: protein: recombinant; tags: N-terminal GST; dsDNA, one strand shown
In short: as §1

Sequence of ETV5 (P41161 whole entry): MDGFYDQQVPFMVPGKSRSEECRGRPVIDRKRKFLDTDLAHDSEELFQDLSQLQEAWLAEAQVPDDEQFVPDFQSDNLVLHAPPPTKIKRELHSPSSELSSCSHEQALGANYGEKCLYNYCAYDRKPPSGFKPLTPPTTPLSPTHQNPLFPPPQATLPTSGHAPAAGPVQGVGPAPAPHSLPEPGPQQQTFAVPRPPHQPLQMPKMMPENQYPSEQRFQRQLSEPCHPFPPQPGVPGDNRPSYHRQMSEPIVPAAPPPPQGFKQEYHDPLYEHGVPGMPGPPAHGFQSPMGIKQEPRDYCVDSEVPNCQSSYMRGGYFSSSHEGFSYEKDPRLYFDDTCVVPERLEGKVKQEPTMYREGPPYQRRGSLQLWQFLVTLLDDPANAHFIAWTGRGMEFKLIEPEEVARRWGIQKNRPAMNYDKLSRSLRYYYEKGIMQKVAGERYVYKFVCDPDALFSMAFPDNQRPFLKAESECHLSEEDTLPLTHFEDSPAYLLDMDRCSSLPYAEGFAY
Sequence of ETV1 (P50549 whole entry): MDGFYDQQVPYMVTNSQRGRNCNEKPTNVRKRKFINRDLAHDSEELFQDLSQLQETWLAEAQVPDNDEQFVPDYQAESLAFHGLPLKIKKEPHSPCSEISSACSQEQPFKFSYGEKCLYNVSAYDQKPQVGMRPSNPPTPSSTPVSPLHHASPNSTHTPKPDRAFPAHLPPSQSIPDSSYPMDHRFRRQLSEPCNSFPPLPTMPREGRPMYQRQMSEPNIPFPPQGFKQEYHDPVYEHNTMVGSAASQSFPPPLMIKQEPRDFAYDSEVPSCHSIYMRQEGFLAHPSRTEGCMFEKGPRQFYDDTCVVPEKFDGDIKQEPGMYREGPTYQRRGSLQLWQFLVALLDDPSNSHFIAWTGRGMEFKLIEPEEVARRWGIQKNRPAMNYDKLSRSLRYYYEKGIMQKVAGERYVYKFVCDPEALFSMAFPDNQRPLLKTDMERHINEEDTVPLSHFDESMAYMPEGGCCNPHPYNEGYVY
Sequence of CRX (O43186 whole entry): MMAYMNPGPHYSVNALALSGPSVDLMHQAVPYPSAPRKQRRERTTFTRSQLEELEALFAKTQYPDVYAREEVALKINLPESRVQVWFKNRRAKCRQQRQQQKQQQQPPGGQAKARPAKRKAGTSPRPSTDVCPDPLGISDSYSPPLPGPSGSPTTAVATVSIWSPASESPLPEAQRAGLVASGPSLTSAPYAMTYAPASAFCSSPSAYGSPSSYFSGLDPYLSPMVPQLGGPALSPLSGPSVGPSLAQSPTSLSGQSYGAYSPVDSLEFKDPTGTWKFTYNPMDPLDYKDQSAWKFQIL
Sequence of ELF4 (Q99607 whole entry): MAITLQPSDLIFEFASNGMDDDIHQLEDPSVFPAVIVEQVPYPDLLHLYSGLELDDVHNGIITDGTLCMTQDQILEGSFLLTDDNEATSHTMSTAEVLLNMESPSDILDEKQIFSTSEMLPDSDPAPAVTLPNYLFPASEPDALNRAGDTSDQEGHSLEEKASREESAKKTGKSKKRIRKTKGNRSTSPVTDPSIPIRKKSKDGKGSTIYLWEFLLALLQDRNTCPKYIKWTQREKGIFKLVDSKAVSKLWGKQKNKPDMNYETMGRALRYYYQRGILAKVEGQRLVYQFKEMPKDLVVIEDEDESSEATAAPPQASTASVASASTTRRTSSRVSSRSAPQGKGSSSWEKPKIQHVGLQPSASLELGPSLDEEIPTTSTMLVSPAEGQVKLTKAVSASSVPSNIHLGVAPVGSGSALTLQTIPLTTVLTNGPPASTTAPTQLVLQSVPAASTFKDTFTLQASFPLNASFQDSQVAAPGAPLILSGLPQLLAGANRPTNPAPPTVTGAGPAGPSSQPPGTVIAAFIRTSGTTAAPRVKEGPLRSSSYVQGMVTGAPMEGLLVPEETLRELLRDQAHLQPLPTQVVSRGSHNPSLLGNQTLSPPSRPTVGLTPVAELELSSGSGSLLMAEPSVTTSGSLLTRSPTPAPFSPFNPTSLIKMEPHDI
Sequence of HSF1 (Q00613 whole entry): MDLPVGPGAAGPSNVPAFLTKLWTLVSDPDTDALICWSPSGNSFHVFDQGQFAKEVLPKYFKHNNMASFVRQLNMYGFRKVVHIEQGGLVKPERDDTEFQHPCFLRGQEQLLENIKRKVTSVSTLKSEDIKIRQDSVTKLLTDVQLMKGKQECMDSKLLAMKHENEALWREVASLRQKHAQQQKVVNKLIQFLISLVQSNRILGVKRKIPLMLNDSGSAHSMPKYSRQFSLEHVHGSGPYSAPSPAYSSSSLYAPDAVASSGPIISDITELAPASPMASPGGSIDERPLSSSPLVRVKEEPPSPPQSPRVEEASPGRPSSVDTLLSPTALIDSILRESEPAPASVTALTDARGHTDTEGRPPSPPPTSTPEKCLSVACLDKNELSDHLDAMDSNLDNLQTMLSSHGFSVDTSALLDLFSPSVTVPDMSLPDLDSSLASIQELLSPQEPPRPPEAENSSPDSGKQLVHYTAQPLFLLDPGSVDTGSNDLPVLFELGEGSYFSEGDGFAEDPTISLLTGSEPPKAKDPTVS
Sequence of ETV6 (P41212 whole entry): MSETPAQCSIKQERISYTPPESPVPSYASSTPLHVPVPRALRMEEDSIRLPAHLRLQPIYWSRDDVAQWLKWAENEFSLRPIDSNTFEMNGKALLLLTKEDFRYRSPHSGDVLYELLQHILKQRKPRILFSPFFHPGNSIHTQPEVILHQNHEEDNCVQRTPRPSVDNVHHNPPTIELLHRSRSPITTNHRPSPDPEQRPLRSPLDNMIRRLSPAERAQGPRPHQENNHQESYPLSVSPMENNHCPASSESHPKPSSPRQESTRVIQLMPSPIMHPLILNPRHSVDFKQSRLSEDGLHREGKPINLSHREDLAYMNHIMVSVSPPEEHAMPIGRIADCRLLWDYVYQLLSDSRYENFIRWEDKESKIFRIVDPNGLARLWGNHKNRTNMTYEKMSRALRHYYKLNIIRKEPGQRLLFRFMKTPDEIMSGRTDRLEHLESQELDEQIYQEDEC

Q: What does the source list for TCTTGG?
A: binding signal [1]: 1.3 fold enrichment (6-mer frequency, TF over GST control); binding signal [2]: 1.32 fold enrichment (6-mer frequency, TF over GST control); binding signal [3]: 1.39 fold enrichment (6-mer frequency, TF over GST control); binding signal [4]: 1.47 fold enrichment (6-mer frequency, TF over GST control); binding signal [5]: 1.39 fold enrichment (6-mer frequency, TF over GST control); binding signal [6]: 1.41 fold enrichment (6-mer frequency, TF over GST control); binding signal [7]: 1.22 fold enrichment (6-mer frequency, TF over GST control); binding signal [8]: 1.41 fold enrichment (6-mer frequency, TF over GST control); binding signal [9]: 1.32 fold enrichment (6-mer frequency, TF over GST control); binding signal [10]: 1.23 fold enrichment (6-mer frequency, TF over GST control); binding signal [11]: 1.4 fold enrichment (6-mer frequency, TF over GST control); binding signal [12]: 1.43 fold enrichment (6-mer frequency, TF over GST control); binding signal [13]: 1.27 fold enrichment (6-mer frequency, TF over GST control); binding signal [14]: 1.27 fold enrichment (6-mer frequency, TF over GST control); binding signal [15]: 1.38 fold enrichment (6-mer frequency, TF over GST control); binding signal [16]: 1.31 fold enrichment (6-mer frequency, TF over GST control); binding signal [17]: 1.29 fold enrichment (6-mer frequency, TF over GST control); binding signal [18]: 1.19 fold enrichment (6-mer frequency, TF over GST control)

Reference: PMC7862700, “An all-to-all approach to the identification of sequence-specific readers for epigenetic DNA modifications on cytosine”
